# Source: PubChem BioAssay (NCI)
# Compounds without any hit were thinned out: in the full panel of roughly 83,000, 20% have a hit.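 The endpoint reported here, percent growth, reads 100 for growth as untreated, 0 for no net growth and -100 for all cells dead.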 Values without a mark were called inactive. Activity calls are given as the source filed them. The calls were made as follows: active = growth percent below 10; inactive = the rest.
# Assays:
# Test in all cases: NCI-60 one-dose screen, 48 h (100 = growth as untreated, 0 = no growth, -100 = all killed)
# Conditions in all cases: 10 µM unless noted
# [1] = tested on: SK-MEL-2 melanoma
# [2] = tested on: SN12C renal
# [3] = tested on: UO-31 renal
# [4] = tested on: TK-10 renal
# [5] = tested on: ACHN renal
# [6] = tested on: CAKI-1 renal
# [7] = tested on: A498 renal
# [8] = tested on: CCRF-CEM leukemia
# [9] = tested on: MOLT-4 leukemia
SMILES,growth [1] [%],growth [2],growth [3],growth [4],growth [5],growth [6],growth [7] [%],growth [8],growth [9] [%]
CC(CN1CCN(CCOCCO)CC1)CN1c2ccccc2Sc2ccc(Cl)cc21 (configuration not stated),80.7,69.9%,50.1%,74.4%,69.4%,69.4%,43.9,63.2%,28.5
Cc1cc(NC(=O)C2c3ccccc3C(=O)N(CC(C)C)C2c2cccs2)no1 (configuration not stated),50.7,-30.9% (active),-89.7% (active),-5.69% (active),0.299% (active),-40.1% (active),113,-13% (active),16.7
CC(C)N=C1CCCC1C(=S)SSC(=S)C1CCCC1=NC(C)C (configuration not stated),94.7,58.1%,54.3%,109%,68.4%,39.3%,83.4,22.9%,61.2
